Source: PubChem BioAssay (Tox21)
Values joined by “and” are separate entries in the source; they are usually repeats but may differ in a detail not shown here. Identical values can stand only once. Inconclusive results are not listed. Some compounds were tested as several samples or in several runs, with calls that do not always agree. Active and inactive are the calls of the source. The call rests on the fitted dose curve; in most records, active means well fitted cell-killing curve with a large enough effect in the repeat runs; inconclusive means weak or mixed curves, or effect the other way; inactive means flat fitted curve, though single readings scatter.

experiment: qHTS RealTime-Glo MT Cell Viability Assay in HEK293 cells - 40 hour (AID 1224874); conditions: RealTime-Glo luminescence; max response: stronger effect = lower value; further: nearly all actives have a fitted effect of over 50% in size
Text: U.S. Tox21 Program National Center for Advancing Translational Sciences [NCATS] NIH Chemical Genomics Center [NCGC] U.S. Environmental Protection Agency [EPA] National Institutes of Environmental Health Sciences [NIEHS] National Toxicology Program [NTP] U.S. Food and Drug Administration [FDA] Tox21 Assay Overview: Measure of cell viability is critical in the cell-base assay. Analysis of cell viability is necessary for the characterization of cell responses to cytotoxic drugs and environmental stress. A RealTime-Glo MT Cell Viability Assay to monitor cell viability in real time of continues cell culture during 40 hours of compound treatment was used to screen Tox21 10K library compounds in Hek293 cells. The RealTime-Glo MT Cell Viability Assay is a nonlytic, homogeneous, bioluminescent method to measure cell viability in real time using a simple, plate-based method. The assay involves adding NanoLuc luciferase and a cell-permeant prosubstrate to cells in culture. Viable cells reduce the proprietary prosubstrate to generate a substrate for NanoLuc luciferase. This substrate diffuses from cells into the surrounding culture medium, where it is rapidly used by the NanoLuc Enzyme to produce a luminescent signal. The signal correlates with the number of viable cells, making the assay well suited for cytotoxicity studies.
Tox21 Assay Protocol Summary: The mixture of Hek293 cell suspension and reagents were dispensed at 600cells/6 ul/well in 1536-well tissue culture treated black solid bottom plates using a Multidrop dispenser. After the assay plates were incubated at a 37 C/5% CO2 incubator for 5 hours, 23 nL of compounds dissolved in DMSO, positive and negative controls was transferred to the assay plate by a pintool work station. The plates were incubated at 37 C for 40 hours. The luminescence intensity were measured at 0h, 8h, 16h, 24h, 32h and 40h time points using ViewLux plate reader during compound treatment.
On the % scale 0 is the no-effect control and ±100 the full control effect; potency means the concentration at half of the fitted maximal effect.

Structure (SMILES) | max response | Potency
O=C(O)c1ccc2c(c1)C(=O)OC2=O | 5.17% (inactive) and 0.547% (inactive) | 
CCCCC(CC)CO (stereo not given) | 6.29% (inactive) and 2.53% (inactive) | 
CC(C)CC(=O)CC(C)C | 3.78% (inactive) and -11.6% (inactive) | 
CCCC(C)=O | 3.18% (inactive) and 6.23% (inactive) | 
CC1=CC(=O)NS(=O)(=O)O1 | -28.6% (inactive) and 3.78% (inactive) | 
Cc1ccc(S(N)(=O)=O)cc1 | 1.64% (inactive) | 
CC(=O)Nc1cccc(O)c1 | -14.2% (inactive) and 4.42% (inactive) | 
O=C(O)CCCC[C@@H]1SC[C@@H]2NC(=O)N[C@@H]21 | 6.98% (inactive) and 0.709% (inactive) | 
COc1ccc(Nc2ccccc2)c(C)c1 | 2.22% (inactive) and -26.6% (inactive) | 
CCCCCCCCCCCCS | 0.961% (inactive) and 6.67% (inactive) | 
c1ccc2scnc2c1 | 13.8% (inactive) and 1.41% (inactive) | 
COCCCOc1ccnc(CS(=O)c2nc3ccccc3[nH]2)c1C (stereo not given) | -13.3% (inactive) | 9.74 µM (active)
C=CCNC(N)=S | -13.5% (inactive) and 2.87% (inactive) | 
C=C(C)C(=O)OCCOCCOCCOC(=O)C(=C)C | -0.0416% (inactive) and 6.25% (inactive) | 
Nc1ccccc1[N+](=O)[O-] | 3.94% (inactive) and 2.64% (inactive) | 
CC(C)(N)CO | 5.94% (inactive) and 1.04% (inactive) | 
COc1ccc(Cl)cc1C(=O)NCCc1ccc(S(=O)(=O)NC(=O)NC2CCCCC2)cc1 | -19.9% (inactive) and -25.1% (inactive) | 
Nc1cc([N+](=O)[O-])ccc1O | -21.5% (inactive) and -15.3% (inactive) | 
CSCCC=O | 4.41% (inactive) and 31% (inactive) | 

Structure (SMILES) | max response | Potency
O=C(O)c1ccc(C(=O)O)cc1 | -0.318% (inactive) and 3.28% (inactive) | 
Cc1ccc2oc(=O)ccc2c1 | -2.42% (inactive) and -2.11% (inactive) | 
O=c1[nH]c(=O)n([C@H]2C[C@H](O)[C@@H](CO)O2)cc1Br | 0.308% (inactive) | 
CC1CCC2CC1C2(C)C (stereo not given) | -4.21% (inactive) and 10.8% (inactive) | 
O=C=NCCCCCCN=C=O | 4.38% (inactive) | 
COc1ccc2cc([C@H](C)C(=O)O)ccc2c1 | 5.06% (inactive) and -0.971% (inactive) | 
CCC(O)OC(O)CC (stereo not given) | 5.86% (inactive) and 8.63% (inactive) | 
CC(=O)c1ccccc1 | 0.254% (inactive) and 9.46% (inactive) | 
O=C(O)CCCCCCCCCCC(=O)O | -3.15% (inactive) and -61.6% (inactive) | 
CCCCN(CCCC)CCCC | 6% (inactive) and 4.07% (inactive) | 
O=[N+]([O-])c1ccc(/C=C/c2ccc([N+](=O)[O-])cc2S(=O)(=O)O)c(S(=O)(=O)O)c1 | 6.57% (inactive) and 8.56% (inactive) | 
NNc1nncc2ccccc12 | 2.59% (inactive) | 
CCCCC(CC)COC(=O)CCCCC(=O)OCC(CC)CCCC (stereo not given) | -6.84% (inactive) and 6.57% (inactive) | 
CCCCC(CC)COC(=O)CS (stereo not given) | 6.5% (inactive) | 19.5 µM (active)
CN(C)CCC(c1ccc(Cl)cc1)c1ccccn1 (stereo not given) | -8.75% (inactive) and -11.3% (inactive) | 
O=C(O)c1cc(O)c(O)c(O)c1 | -26.7% (inactive) and 2.18% (inactive) | 
CCCCCCCCCCCCCCO | -1.67% (inactive) and 1.72% (inactive) | 
FC(F)(F)c1ccc(Cl)c(Cl)c1 | 1.14% (inactive) and 2.54% (inactive) | 
CN(C)CCOCCN(C)C | 0.168% (inactive) and 5.1% (inactive) | 
